Assay results: PubChem BioAssay (Tox21)
Results filed as inconclusive are left out. Where a call stands in place of a potency, no number is given. Activity calls are given as the source filed them. Calls follow the shape of the dose curve; as a rule, active = well fitted cell-killing curve with a large enough effect in the repeat runs; inconclusive = weak or mixed curves, or effect the other way; inactive = no such curve, though single readings can be large or run the other way.

Assay: qHTS assay to identify small molecule agonists of the estrogen receptor alpha (ER-alpha) signaling pathway in the presence of an antagonist - cell viability counter screen (AID 1259386);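 also: cells exposed to compounds for 22 h at 37 °C before the viability read; nearly all actives have a fitted effect of over 30% in size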
Conditions: VM7Luc4E2 viability, CellTiter-Fluor fluorescence, 22 h; series mostly up to 92.4 µM
Text: National Center for Advancing Translational Sciences [NCATS]
NIH Chemical Genomics Center [NCGC]
U.S. Environmental Protection Agency [EPA]
National Institutes of Environmental Health Sciences [NIEHS]
National Toxicology Program [NTP]
U.S. Food and Drug Administration [FDA]
Estrogen receptor (ER), a member of nuclear hormone receptor plays an important role in development, metabolic homeostasis and reproduction. Two subtypes of ER, ER-alpha and ER-beta, have similar expression patterns with some uniqueness in both types. Endocrine disrupting chemicals (EDCs) and their interactions with steroid hormone receptors like ER causes disruption of normal endocrine function. Therefore, it is important to understand the effect of environmental chemicals in ER signaling pathway. For identifying ER agonists, VM7Luc4E2 cell line has been used in the current assay.
VM7Luc4E2 cell line (provided by Denison MS, University of California) endogenously expresses full-length ER-alpha and is stably transfected with a plasmid containing four estrogen responsive elements (ERE) upstream of a luciferase reporter gene. This current screening for measuring luciferase reporter gene activity using VM7Luc4E2 cells against Tox21 10K library collection is a confirmation study on agonist mode screening in presence of ER-antagonist (ICI-182,780) at 10.0nM final concentration. The cytotoxicity of the compounds was tested in parallel by measuring the cell viability using CellTiter-Fluor assay system (Promega, Madison, WI) in the same wells.
Tox21 Assay Protocol Summary:
VM7Luc4E2 cells were cultured in phenol red free assay medium containing 10% charcoal stripped FBS for 5 days prior to the assay. The cells were dispensed at 4,000 cells in 4uL of assay medium per well into white wall/solid-bottom 1536-well plates (Corning Life Sciences, Corning, NY) using a Multidrop Combi (Thermo Fisher Scientific Inc., Waltham, MA) dispenser. After the assay plates were incubated at 37C and 5% CO2 for 24hr, 1uL of 10.0nM (final concentration) ICI-182,780 or assay buffer was added using two separate tips of Flying Reagent Dispenser (FRD, Aurora Discovery, San Diego, CA). Then 23nL of compounds dissolved in DMSO at 15 concentrations and positive controls or DMSO only was transferred to the assay plates by a Pintool station (Wako, San Diego, CA). The assay plates were incubated at 37C and 5% CO2 for 22hr. After 21hr incubation at 37C, 1uL/well CellTiter-Fluor reagent (Promega Corporation, Madison, WI) was added to each well using FRD and after 1hr incubation at 37C and 5% CO2, the fluorescence signal was measured on ViewLux plate reader (PerkinElmer, Shelton, CT).
Potency is read from the fitted curve at half-maximal effect.

Row | SMILES | Potency
1 | CC(C)c1ccc2sc3ccccc3c(=O)c2c1 | inactive
2 | CCC(C)(C)c1ccc(CC(C)CN2C[C@@H](C)O[C@@H](C)C2)cc1 (stereo not given in full) | inactive
3 | CCNc1nc(NC(C)(C)C)nc(OC)n1 | inactive
4 | CC(C)=CCC[C@H](C)CC=O | inactive
5 | O=C(Nc1ccc([N+](=O)[O-])cc1)Nc1ccc([N+](=O)[O-])cc1 (tested in a mixture with another compound) | inactive
6 | C[C@H]1O[C@@H](O[C@H]2CC[C@@]3(C)[C@H](CC[C@@H]4[C@@H]3C[C@@H](O)[C@]3(C)[C@@H](C5=CC(=O)OC5)CC[C@]43O)C2)C[C@H](O)[C@@H]1O[C@H]1C[C@H](O)[C@H](O[C@H]2C[C@H](O)[C@H](O[C@@H]3O[C@H](CO)[C@@H](O)[C@H](O)[C@H]3O)[C@@H](C)O2)[C@@H](C)O1 | inactive
7 | Nc1ccc(F)c([N+](=O)[O-])c1 | inactive
8 | CC(C)=NNC(N)=S | inactive
9 | CSc1nnc(C(C)(C)C)c(=O)[nH]1 | inactive
10 | O=C(Nc1ccccc1)c1cc(Cl)ccc1O | 15.4 µM (active)
11 | CN1CCN(C)CC1 | inactive
12 | O=c1[nH]cccc1O | inactive
13 | CC1CCC(C(C)(C)O)CC1 (stereo not given) | inactive
14 | CC(c1cc(C(C)(C)C)cc(C(C)(C)C)c1O)c1cc(C(C)(C)C)cc(C(C)(C)C)c1O | inactive
15 | O=[N+]([O-])c1ccc(O)c2ncccc12 | 11.9 µM (active)
16 | Cc1ccc2sc3cccc(C)c3c2c1 | inactive
17 | CCC(=O)OC/C=C(\C)CCC=C(C)C | inactive
18 | CCCCCCCCCCCCCCCCCCNC(=O)OC1CCN(C(=O)OC[C@H](COC(=O)N(Cc2cccc[n+]2CC)C(=O)c2ccccc2OC)OC)CC1 | 26.6 µM (active)
19 | COc1ccc(OC)c(N=Nc2c(O)ccc3ccccc23)c1 | 6.11 µM (active)
20 | CC(C)(C)C1=CC(=O)C(C(C)(C)C)=CC1=O | inactive

Row | SMILES | Potency
21 | Nc1ccc(N)c([N+](=O)[O-])c1 | 30.6 µM (active)
22 | CCN(CC)c1ccc2c(c1)Oc1cc(N(CC)CC)ccc1C21OC(=O)c2ccccc21 | 5.31 µM (active)
23 | CC(Cc1ccc(O)c(O)c1)C(C)Cc1ccc(O)c(O)c1 (stereo not given) | inactive
24 | CC(C)(C)c1cc(CCC(=O)OCCSCCOC(=O)CCc2cc(C(C)(C)C)c(O)c(C(C)(C)C)c2)cc(C(C)(C)C)c1O | inactive
25 | C=C(C)CCO | inactive
26 | CCn1c2ccccc2c2ccccc21 | inactive
27 | C=COCCCC | inactive
28 | CC1=C(/C=C/C(C)=C/C=C/C(C)=C\C(=O)O)C(C)(C)CCC1 | inactive
29 | O=[N+]([O-])c1ccc(CO)cc1 | inactive
30 | Cc1ccc(N=Nc2c(O)ccc3ccccc23)c(C)c1 | 7.5 µM (active)
31 | O=c1cc[nH]cc1 | inactive
32 | CN1CC[C@H](c2c(O)cc(O)c3c(=O)cc(-c4ccccc4Cl)oc23)[C@H](O)C1 | inactive
33 | Clc1ccc2c(Cl)ccnc2c1 | inactive
34 | SC1CCCCC1 | inactive
35 | CSc1ccc(O)cc1C | inactive
36 | Nc1ccc(Cl)c([N+](=O)[O-])c1 | inactive
37 | Cc1cc(C)c(O)c(C(C)(C)C)c1 | inactive
38 | C=CC(C)(C)O | inactive
39 | CC(=O)Nc1ccc(N=Nc2cc(C)ccc2O)cc1 | 15.4 µM (active)
40 | CCCCCCCCCCCCCCCCC(C(=O)O)C(O)(CC(=O)O)C(=O)O (stereo not given) | inactive
